According to PubChem BioAssay AID1851 (National Center for Advancing Translational Sciences (NCATS), 2009):
Screen size: about 16,000 compounds; about 2,600 (16%) were called active. About 20% were inconclusive and are not listed. The call rests on the fitted dose curve; in most records, active means well fitted curve in the direction sought with a large enough effect; inconclusive means small, poorly fitted or top-dose-only effect, or effect the other way; inactive means no such curve, though single readings can be large or run the other way. Only a sample is shown.

The compounds below were run against Cytochrome P450 2D6 (Homo sapiens) (UniProt P10635) (assay: Cytochrome panel assay with activity outcomes). Details: recombinant CYP, pro-luciferin dealkylation, luminescence, p450-cyp2d6; series mostly up to 57.1 µM; activity, negative = inhibition: at the top concentration.
On the % scale 0 is the no-effect control and ±100 the full control effect.

Sequence of Cytochrome P450 2D6 (Homo sapiens) (P10635 whole entry, looked up): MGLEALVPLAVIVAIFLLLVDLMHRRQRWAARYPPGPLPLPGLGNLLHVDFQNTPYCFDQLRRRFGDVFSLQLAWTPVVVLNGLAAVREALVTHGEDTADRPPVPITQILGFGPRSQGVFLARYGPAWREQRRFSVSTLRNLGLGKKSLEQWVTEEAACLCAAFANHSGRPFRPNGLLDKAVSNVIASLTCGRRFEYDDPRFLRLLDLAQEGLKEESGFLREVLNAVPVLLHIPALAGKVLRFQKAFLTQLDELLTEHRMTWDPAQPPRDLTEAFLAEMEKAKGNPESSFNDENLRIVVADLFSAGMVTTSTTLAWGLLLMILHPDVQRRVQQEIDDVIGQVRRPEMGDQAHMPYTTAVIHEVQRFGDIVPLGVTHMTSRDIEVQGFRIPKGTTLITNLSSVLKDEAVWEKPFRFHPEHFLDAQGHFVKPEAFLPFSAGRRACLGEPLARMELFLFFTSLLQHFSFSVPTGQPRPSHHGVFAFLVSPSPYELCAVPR

| Compound | activity, negative = inhibition | AC50 |
| --- | --- | --- |
| Cn1cc(/C=N/n2cnc3scc(-c4ccccc4)c3c2=O)c2ccccc21 | -8.18% (inactive) | – |
| O=C(COc1ccccc1)Nc1ccc(-c2nnc(-c3ccco3)o2)cc1 | -15.7% (inactive) | – |
| O=c1c(-c2ccc(F)cc2)nc2cnc(N3CCNCC3)nc2n1-c1ccccc1 | -8.75% (inactive) | – |
| COc1ccc(Oc2ncc3nc(C)c(=O)n(C)c3n2)cc1 | -3.79% (inactive) | – |
| Cc1nnc(-c2cnn(-c3ccccc3)c2N)n1Cc1ccncc1 | 22.1% (inactive) | – |
| CC(=O)OC[C@@H]1O[C@H](C/C=N\OC[C@@H](C)[C@H](OCc2ccccc2)C(C)C)C=C[C@@H]1OC(C)=O | -1.74% [at 11.4 µM] (inactive) | – |
| CN(C)CCN(Cc1ccc(Cl)cc1)c1ccccn1 | – | 0.02 µM (active) |
| Cc1ccccc1C(=O)N1CCc2ccccc2C1 | -16.4% (inactive) | – |
| Cc1cnc(CNc2ccnc(-c3ccoc3)n2)cn1 | -4.01% (inactive) | – |
| Cc1cc(CSc2ccccc2)ccc1NC(=O)COc1ccccc1 | -20.7% (inactive) | – |
| Clc1ccc(Cl)c(SCCCN2CCNCC2)c1 | – | 2.51 µM (active) |
| Cc1cccc(CNc2ccnc(-c3ccccc3CN(C)C)n2)c1 | – | 2.51 µM (active) |
| C[C@@]1(C(NC(=O)c2ccc(-c3ccccc3)cc2)c2ccc(Cl)cc2)C[C@H]1C1CCCCC1 (stereo not given in full) | 3.15% (inactive) | – |
| COC(=O)N1CCC2(CC1)CN(c1ccc(-c3ccccc3)cc1)C2 | -10.2% (inactive) | – |
| CN1CCN(c2ncnc3ccc(-c4cccc(C#N)c4)cc23)CC1 | -7.72% (inactive) | – |
| CCN1C(=O)c2cccc3c(NC(=O)c4cccc(N5C(=O)CCC5=O)c4)ccc1c23 | -0.197% (inactive) | – |
| O=S(=O)(/N=C(/Nc1ccccn1)c1ccccc1)c1ccccc1 | 11.9% (inactive) | – |
| Cn1c(-c2sccc2OCc2ccccc2)n[nH]c1=S | -13.7% (inactive) | – |
| Cc1ccc2nc(-c3ccc(NC(=O)Cc4cccs4)cc3)[nH]c2c1 | -5.32% (inactive) | – |
| COc1cccc(/C=N/n2c(=S)n(C)c3cc(C)c(C)cc32)c1OC | 6.36% (inactive) | – |
| COC(=O)[C@@]1(Cc2ccccc2)[C@H]2c3cc(C(=O)N4CCCC4)n(Cc4cccc5ccccc45)c3C[C@H]2CN1C(=O)c1ccccc1 | 2.77% (inactive) | – |
| O=C(O)c1cc(=O)c2c(Cl)cc(Cl)cc2[nH]1 | -3.15% (inactive) | – |

| Compound | activity, negative = inhibition | AC50 |
| --- | --- | --- |
| C#CCCCC(=O)Nc1ccccc1 | – | 12.6 µM (active) |
| O=C(c1cnccn1)N1CCC2(CCCN(c3ccccc3)C2)CC1 | -6.98% (inactive) | – |
| Cc1ccc(OCC(O)Cn2c3ccccc3c3ccccc32)cc1 (stereo not given) | – | 6.31 µM (active) |
| CC(=O)C[C@H](O)[C@@H](NC(=O)OC(C)(C)C)C(C)C | -3.21% [at 11.4 µM] (inactive) | – |
| CC(C)CN1CCCC2(CCN(C(=O)c3cccn3C)CC2)C1 | -12% (inactive) | – |
| COc1ccc(-c2nc3cnc(Nc4ccccc4)nc3n(CCC#N)c2=O)cc1 | 6.64% (inactive) | – |
| COc1cc(C(=O)N2CCC(NC(=O)C(Cc3ccc(C(C)C)cc3)NC(C)=O)CC2)cc(OC)c1OC (stereo not given) | -11.8% (inactive) | – |
| COC(=O)[C@@]1(Cc2ccccc2)[C@H]2c3cc(C(=O)N4CCCC4)n(CC4CC4)c3C[C@H]2CN1C(=O)c1ccccc1 | -17.6% (inactive) | – |
| Cc1ccc(C(=O)N/C(=C\c2ccc([N+](=O)[O-])cc2)C(=O)NCCc2ccccc2)cc1 | – | inactive |
| CN(C)/C=C/C(=O)c1ccc(Cl)cc1 | -18.2% (inactive) | – |
| N[C@H](C(=O)O)c1nn[nH]n1 | 4.99% (inactive) | – |
| c1ccc(C[C@@H](Nc2cccnc2)c2ccccc2)cc1 | – | 1 µM (active) |
| O=[N+]([O-])c1ccc(C=Nc2ccc(Cl)cc2Cl)s1 | -27.5% (inactive) | – |
| CC(C)=CCC/C(C)=C/CC/C(C)=C/CSc1ccccc1C(=O)O | 6.75% (inactive) | – |
| COCC(=O)Nc1c(I)c(C(=O)NC[C@@H](O)CO)c(I)c(C(=O)N(C)C[C@@H](O)CO)c1I | -0.434% [at 25.6 µM] (inactive) | – |
| COc1ccc2[nH]cc(CCNc3ncnc4ccc(-c5cccnc5)cc34)c2c1 | – | 7.94 µM (active) |
| CC(C)CCN1C(=O)c2ccc(-c3nc4ccccc4c(=O)o3)cc2C1=O | 16.9% (inactive) | – |
| OC[C@@H]1O[C@@H](n2cnc3c(SCc4ccccc4)ncnc32)[C@@H](O)[C@H]1O | -0.968% [at 11.4 µM] (inactive) | – |
| COc1ccc2c(c1)-c1ccccc1S(=O)(=O)N2C | -19.1% (inactive) | – |
| CC(C)[C@]1(Cl)CC[C@@H]2[C@]3(C)CCC[C@@](C)(C(=O)O)[C@H]3C[C@H](Cl)[C@@]2(Cl)[C@H]1Cl | 4.09% [at 11.4 µM] (inactive) | – |
| Cc1ccc(S(=O)(=O)Oc2ccc(/C=C(/NC(=O)c3ccccc3)C(=O)Nc3ccccc3)cc2)cc1 | 23.4% (inactive) | – |
| Cc1cc2nc(C3CCCN(C(=O)NCc4ccccc4)C3)[nH]c2cc1C (stereo not given) | – | 5.01 µM (active) |

| Compound | activity, negative = inhibition | AC50 |
| --- | --- | --- |
| CCCC/C=C/C(NC(=O)Oc1cccc(C(F)(F)F)c1)c1ccccc1 (stereo not given) | – | 1 µM (active) |
| COc1cccc(Cn2c(=O)c(-c3cccs3)nc3cnc(OCc4ccccc4)nc32)c1 | 1.18% (inactive) | – |
| CCOc1cc(/C=C2/NC(=O)N(CC(=O)Nc3cccc(C)c3)C2=O)ccc1OC | 27.9% (inactive) | – |
| COc1cccc(OCC(=O)NN=C2c3ccccc3-c3ccccc32)c1 | -15.9% (inactive) | – |
| Cc1ccn2cc(CSc3ccccc3N)nc2c1 | – | 1.26 µM (active) |
| O=C(c1ccccc1)[C@@H]1O[C@H]1c1ccc(-c2ccccc2)cc1 | 3.66% (inactive) | – |
| CN(Cc1ccccc1)C(=O)CC(c1ccccc1)c1cc(Cl)ccc1O (stereo not given) | – | 8.91 µM (active) |
| Clc1ccc2c(NCCNC3CCCCC3)ccnc2c1 | – | 3.16 µM (active) |
| CC(=O)Nc1ccc(S(=O)(=O)NC2(C(F)(F)F)NC(=O)N(c3ccc(Cl)cc3)C2=O)cc1 (stereo not given) | 5.87% (inactive) | – |
| COc1ccccc1NC(=S)NC(=O)c1ccc(-c2ccc(Cl)cc2)o1 | 10.4% (inactive) | – |
| CCS(=O)(=O)c1ccc(O)c(NC(=O)Nc2ccccc2)c1 | – | 4.47 µM (active) |
| CN(c1ccc(C(=O)NCC2CCCO2)cc1)S(=O)(=O)c1ccccc1 (stereo not given) | -3.97% (inactive) | – |
| COCCn1c(=O)c(C)nc2cnc(N(C)C)nc21 | 4.47% (inactive) | – |
| COC(=O)c1cc(=O)[nH]c(=O)[nH]1 | -4.62% [at 11.4 µM] (inactive) | – |
| N#Cc1ccc(CN2CC3(CCN(C(=O)c4cccc(F)c4)CC3)C2)cc1 | -5.46% (inactive) | – |
| CCOC(=O)COc1c(OC)cc(Cl)cc1C1Nc2ccccc2C(=O)N1c1ccc(F)cc1 (stereo not given) | -14.9% (inactive) | – |
| CC(C)Oc1ccc(C(=O)Nc2ccc(NC(=O)c3ccco3)c(Cl)c2)cc1 | -23.4% (inactive) | – |
| CCN1C(=O)[C@H]2[C@H]3[C@H](O)[C@H](O)C/C(=N/OCC[C@H]4C=C[C@H](OC(C)=O)[C@@H](COC(C)=O)O4)[C@@H]3CC[C@@H]2C1=O | -11.1% [at 11.4 µM] (inactive) | – |
| COC(=O)c1sccc1NC(=O)c1cc(-c2cc(C)ccc2C)nc2ccccc12 | 19.6% (inactive) | – |
| O=C(Nc1nnc(SCc2ccc(Cl)cc2Cl)s1)C1COc2ccccc2O1 (stereo not given) | -7.07% (inactive) | – |
| CCOc1ccc(CCNC(=O)C2CCN(S(=O)(=O)CC)CC2)cc1OCC | -2.78% (inactive) | – |
